Shown are actives, neighbours in structure and some others; about 11% of the full set was active somewhere.
Ins promoter up: insulin promoter activators in MIN6 cells, imaging, high-content screening, mouse beta cells; MIN6 insulin promoter-GFP reporter; stronger effect = higher value; z-score at 5 µM; 190,000 compounds, 0.3% hits;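 active means z-score above 3 at 5 µM with at least 500 cells counted in the well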
Insulin prom inh: inhibitors of insulin promoter-driven GFP, primary screen, imaging, TRM-6 cells (human fetal islet line), eGFP reporter, cell count; reporter expression induced with tamoxifen; inhibition, % at 2 µM; 130,000 compounds, 0.9% hits; AID 1273, 2008;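 active means inhibition above the mean plus 3 SD, with well images judged a real hit on visual review, cut at about 60% in these data, passing the limit was not always enough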
WT yeast gro inh: growth inhibition of WT strain, primary screen, mitochondrial fusion inhibitor project, WT and mutant strains, chemical genetic; 190,000 compounds, 2.1% hits; AID 1362, 2008; inhibition, % at 10 µM; mitochondrial fusion phenotypic screen; in the data active means inhibition above about 58%; tested in S. cerevisiae
Lmaj promast: Leishmania major promastigote growth inhibition, primary screen. Leishmania major promastigotes, resazurin fluorescence viability. inhibition, % at 10 µM. 200,000 compounds, 9% hits. AID 1063, 2008; in the data active means inhibition above about 50%;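 further: promastigotes grown with compound for 44 hours at 28 °C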
Autophagy mod: autophagy modulators in MEF cells, primary screen, imaging, high-content, MEF GFP-LC3; MEF GFP-LC3 puncta imaging; test concentration mostly 10 µM; calls only at 10 µM (by protocol); 190,000 compounds, 0.98% hits;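 active means percentage of spot-positive cells more than 3 SD above its plate mean, without a fluorescence outlier flag or 80% toxicity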
A number is an active result; 0 = inactive; - = no result shown; + = active, no number.

SMILES	Ins promoter up	Insulin prom inh	WT yeast gro inh	Lmaj promast	Autophagy mod
COC(=O)c1c(NC(NC(=O)CC(C)C)C(Cl)(Cl)Cl)sc2c1CCC2 (stereo unspecified)	0	0	0	0	0
CCC(=O)OCC(=O)c1c(N)n(Cc2ccccc2)c(=O)n(C)c1=O	3.3	0	0	0	0
c1csc(-c2csc3nc(CN4CCOCC4)nc(NCc4ccc5c(c4)OCO5)c23)c1	0	0	64	0	0
S=C(Nc1ccc2cn[nH]c2c1)Nc1ccccc1Cl	0	64.3	0	0	0
CCCNS(=O)(=O)c1ccc(OCC(=O)N2CCCC2)cc1	0	-	0	0	0
COc1ccc(S(=O)(=O)N2CC3CCCN3c3cc(C(F)(F)F)ccc32)cc1 (stereo unspecified)	-	0	75	0	0
CN(C(=O)COC(=O)c1cc([N+](=O)[O-])ccc1Sc1ccccc1)C1CCS(=O)(=O)C1 (stereo unspecified)	0	0	0	100.4	0
Brc1cccc(OCCCN2CCCCCC2)c1	-	-	0	96.0	0
CCc1ccc(S(=O)(=O)/N=C2\C=CC(=O)c3ccccc32)cc1	0	0	0	93	0
c1ccc(Nc2c3c(nc4ncnn24)CCC3)cc1	0	-	0	0	0
O=C(Nc1ncc(Cc2ccccc2Cl)s1)c1ccc([N+](=O)[O-])cc1	0	0	0	0	0
CC1(CC(=O)N/N=C/c2ccc(OCc3ccc(Cl)cc3Cl)cc2)OCCCO1	0	-	77.3	0	0
COc1ccc(-n2c(Cc3cccn3C)nnc2SCC(=O)N2CCCc3ccccc32)cc1	0	0	0	63	0
O=C(Nc1nc2ccccc2s1)c1cc(-c2ccccc2)nn1-c1ccccc1	0	0	0	93	0
Cc1cc([N+](=O)[O-])nn1CCCC(=O)Nc1cccc(Cl)c1Cl	0	0	0	0	0
C(=N\Nc1nc2ccccc2[nH]1)/c1cccc2nccnc12	0	-	-	-	-
COc1cc(S(=O)(=O)N(Cc2ccccn2)Cc2ccccc2Cl)ccc1-n1cnnn1	-	0	0	0	0
CCC(C)NC(=O)c1ccccc1NC(=O)COc1ccc(OC)cc1 (stereo unspecified)	-	79	0	0	0
O=C(C(=O)N1CCN(c2cccc(Cl)c2)CC1)N1CCCCC1	0	0	0	0	0
CCNC(=S)Nc1ccc(OCC)cc1	0	0	0	65.3	0
CC(C)N=c1scc(-c2ccco2)n1/N=C/c1ccc(O)c(O)c1	0	0	0	99	0
O=C(CCN1CCN(Cc2ccccc2)CC1)Nc1cccc(Cl)c1	0	0	0	89	0
O=C(c1ccc(CSc2ccccc2)cc1)N1CCN(c2ccccc2)CC1	0	0	70	0	0
CC(C)(C)c1nc2c(Br)cc(Br)cc2c(=O)o1	0	0	0	0	0
CC(=O)c1cc(-c2ccccc2)n(CC(=O)N2CCC(N3CCCCC3)CC2)c1C	0	0	0	94.7	0
SMILES	Ins promoter up	Insulin prom inh	WT yeast gro inh	Lmaj promast	Autophagy mod
CC(C)(C)c1ccc(CN2C3=NCCCN3c3ccccc32)cc1	-	0	0	100	0
O=C(COC(=O)/C=C/c1nc2ccccc2s1)Nc1cccc(Cl)c1Cl	0	0	0	58.8	0
Cc1nc2c(C(=O)NCc3cccs3)cnn2c(C)c1Cc1ccccc1	0	0	0	54	0
CC1(C)CC(NC(=O)COc2ccc3ccccc3c2)CC(C)(C)N1	0	0	0	83	0
CCOc1ccc(CCNC(=O)c2cc3sc(Cl)cc3n2C)cc1OCC	0	0	0	0	0
COc1ccc(C(=O)/C=C/N(C)C)cc1OC	0	0	0	0	0
COC(=O)c1ccc(COc2ccc3c(C)c(C)c(=O)oc3c2)o1	3.49	-	0	0	0
CCCCCC(=O)Nc1nc(C)c(-c2csc(Nc3cc(Cl)ccc3C)n2)s1	0	-	0	0	0
COc1ccc(CNC(=O)c2cccc(NC(=O)c3ccccc3)c2)cc1	0	0	0	0	0
OC(COc1ccc(CN2CCCCO2)cc1)CN1CCCCC1 (stereo unspecified)	-	-	0	0	0
CC1=C(OC(=O)c2ccc(Br)cc2)C(C)(C)C(c2ccccc2)OC1=O (stereo unspecified)	-	0	0	0	0
Cc1ccc2nc(/C(C#N)=C\c3cc(O)ccc3[N+](=O)[O-])[nH]c2c1	0	-	0	0	0
COc1ccc(/C=N/NC(=S)Nc2cc(S(=O)(=O)N3CCOCC3)ccc2N2CCOCC2)cc1O	0	0	0	100	0
CCOC(=O)N1CCN(CCC(=O)Nc2cc(OC)cc(OC)c2)CC1	-	0	0	52	0
CCOC(=O)Cc1csc(NC(=S)NC(=O)CC(C)C)n1	0	0	0	54	0
O=C(c1cnccn1)N1CCc2c([nH]c3ccccc23)C1c1cccc(Cl)c1 (stereo unspecified)	0	-	61	0	0
O=C(c1ccc2c(c1)OCCO2)N1CCN(c2ccc([N+](=O)[O-])cc2)CC1	0	0	0	0	0
O=C(NCCCn1ccnc1)c1cc2cc([N+](=O)[O-])ccc2oc1=O	0	0	0	0	0
Cc1noc(C)c1C(c1ccccc1)c1ccccc1	0	0	0	0	0
Cc1nn(C(C)C)c(C)c1CN1CCN(Cc2ccsc2)C(CCO)C1 (stereo unspecified)	0	-	0	0	0
O=C(Nc1ccc(CN2CCOCC2)cc1)c1ccc(-c2cccc(Cl)c2)o1	0	0	0	99	0
CN1CCc2c(C#N)c(N3CCCCC3)nc(NCc3ccccc3)c2C1	0	0	0	78	0
CC1CCN(S(=O)(=O)c2ccc(NC(=O)Cc3cccs3)cc2)CC1	0	0	0	89	0
O=C(NC(=S)Nc1ccc(CN2CCOCC2)cc1)c1cccc([N+](=O)[O-])c1	0	0	0	0	0
CN(Cc1ccccc1)c1nc(CN2CCOCC2)nc2scc(-c3ccccc3)c12	0	0	69.3	0	0
SMILES	Ins promoter up	Insulin prom inh	WT yeast gro inh	Lmaj promast	Autophagy mod
CN1CCN(Cc2cc(COCc3ccccc3)c3cccnc3c2O)CC1	0	0	0	100	0
COC(=O)/C(=C1/Oc2ccc(C(C)(C)C)cc2S1)C(F)(F)F	-	-	0	0	0
COc1cccc(NC(=O)N2CCC(n3nnc4ccccc43)CC2)c1	0	-	0	0	0
O=C(c1cccc(C(F)(F)F)c1)C1CCCN(C(=O)CCCn2cncn2)C1 (stereo unspecified)	0	-	0	0	0
O=C1ON=C(c2ccccc2)/C1=C/c1ccc(-c2ccccc2[N+](=O)[O-])o1	0	0	0	100.1	0
Cc1c2ccccc2nc2c(F)c(NCCO)c(F)c(F)c12	0	0	0	0	0

High-throughput results deposited in PubChem BioAssay by several laboratories.
